The structures appear in SMILES notation. Unmarked numbers belong to inactive results. Inconclusive results are not listed. Active and inactive are the calls of the source. Unless noted, the call rests on the fitted dose curve; in most records, active means well fitted curve in the direction sought with a large enough effect; inconclusive means small, poorly fitted or top-dose-only effect, or another doubt; inactive means no such curve, though single readings can be large; an effect the other way counts as inactive or inconclusive. A value given as a limit tells only on which side of the number the result lay.

Test [1] deals with Lysosomal acid glucosylceramidase (Homo sapiens) (UniProt P04062). Kind of test: Glucocerebrosidase-p2 (AID 348; in the data active means potency below about 10 µM; further: potency means the concentration at half of the fitted maximal effect). Conditions: purified GBA, blue fluorogenic substrate, 40 min. The essentials: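 Normal human glucocerebrosidase (0.2 nM) with blue fluorogenic substrate (80 uM final) in citrate/phosphate pH 5.9 with 10mM sodium taurocholate, 0.01% tween-20; 40 min RT, NaOH/glycine stop; fluorescence Ex 365/Em 440; AC50 from a titration from 0.6 nM upwards.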

A short description of test [2]: AP1 Signaling Pathway (AID 357; active means well fitted curve in either direction with a large enough effect, not every such curve was filed as active;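 further: ME-180 reporter cells stimulated with EGF at its EC50 level; on the % scale 0 is the no-effect control and ±100 the full control effect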). Conditions: ME-180 AP-1-bla reporter, EGF-induced, beta-lactamase ratio, 5 h; at 7.69 µM (top of the series) unless noted. The essentials: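 Titration-series screen for positive or negative modulators of EC50 EGF-induced signaling in ME-180 cells carrying an AP-1-driven beta-lactamase reporter. After 5 hours at 37 degrees Celsius, CCF4 460nm/530nm emission ratio gave %Activity; AC50 values derived.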

Test [3] can be described thus: NFAT Signaling Pathway (AID 444; active means well fitted curve in either direction with a large enough effect, not every such curve was filed as active;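 further: carbachol stimulus at about its EC50 of 1 µM final; on the % scale 0 is the no-effect control and ±100 the full control effect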). Conditions: Jurkat NFAT-bla M1, carbachol, beta-lactamase ratio, 5 h; at 7.69 µM (top of the series) unless noted. An outline of the steps: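 Read-out: CCF4 FRET ratio (460 nm/530 nm) after 1 h RT dye loading, used for %activity and AC50 from titration series. Cells: Jurkat NFAT-β-lactamase/M1 line, treated with compound plus 1 uM carbachol for 5 h, 37 °C.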

Test [4] concerns the target Glucocorticoid receptor (Homo sapiens) (UniProt P04150). Briefly: GR-GFP Redistribution (AID 450;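 active means compounds whose dose series gives a full or clear partial fitted curve of increased nuclear translocation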; further: potency means the concentration at half of the fitted maximal effect). Conditions: U2OS GR-GFP nuclear translocation, laser cytometry, 2 h.
For test [5] the target is unchanged. Kind of test: GR-EFC Redistribution (AID 451; calls by dose curve; further: potency means the concentration at half of the fitted maximal effect). Conditions: CHO-K1 GR-EFC translocation, beta-gal luminescence, 2 h. The essentials: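 Translocation of GR-ED fusion to nuclear EA restores b-gal, read by luminescence after 1 h room-temperature detection. Engineered CHO-K1 biosensor cells, 1,000/well, exposed 2 h at 37 C to titrations up to 46 uM final.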
The target of test [6] is Mitogen-activated protein kinase 10 (Mus musculus) (UniProt Q61831). Briefly: JNK3 AlphaScreen Assay (AID 530; active means well fitted curve in either direction with a large enough effect, not every such curve was filed as active;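 further: kinase came from lysate of stimulated human HepG2 cells; signal reports phosphorylation of biotinylated GST-cJun 1-79 at Ser73 with 10 µM ATP; on the % scale 0 is the no-effect control and ±100 the full control effect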). Conditions: JNK3 lysate, c-Jun phosphorylation; series mostly up to 57.1 µM. The essentials: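 qHTS titrations with 15 min compound pre-incubation before adding ATP (10 uM final). Read-out: AlphaScreen of Ser73-phosphorylated biotin-GST-cJun using HepG2 lysate JNK3 activated by IL-1β and TNFα.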
(Bead proximity is the source of the signal in Alpha formats.)

Test [7] deals with Cytochrome P450 3A4 (Homo sapiens) (UniProt P08684). Briefly: qHTS Assay for Activators of Cytochrome P450 3A4 (AID 885). Further: nearly all actives have a fitted effect of over 65% in size. Conditions: recombinant CYP3A4, Luciferin-PPXE luminescence, 60 min; series mostly up to 57.1 µM. An outline of the steps: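 CYP3A4 activity: Luciferin-PPXE O-dealkylation, 25uM substrate, 200mM KPO4, RT throughout. Read-out is luciferase luminescence; higher values reflect activation.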

Test [8] deals with Cytochrome P450 2C19 (Homo sapiens) (UniProt P33261). Briefly: qHTS Assay for Inhibitors and Substrates of Cytochrome P450 2C19 (AID 899). Further: potency means the concentration at half of the fitted maximal effect; nearly all actives have a fitted effect of over 60% in size. Conditions: recombinant CYP2C19, luciferin-H EGE luminescence; series mostly up to 57.1 µM. An outline of the steps: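 Reactions contain 5nM enzyme, 10uM Luciferin-H EGE (KM) and 50mM KPO4; compound preincubates 10 min at 37C, NADPH regeneration starts turnover for 60 min. Luminescence after detection reagent gives activity.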
(In general: Quantitative high-throughput screening tests each substance at several concentrations.)

The target in test [9] is Dual specificity protein kinase CLK4 (Homo sapiens) (UniProt Q9HAZ1). Kind of test: qHTS Assay for Inhibitors of CDC-like Kinase 4 (ADP-Glo Assay) (AID 1771). Further: nearly all actives have a fitted effect of over 70% in size. Further: potency means the concentration at half of the fitted maximal effect. Conditions: recombinant CLK4, ADP-Glo luminescence; series mostly up to 80 µM. An outline of the steps:
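Compounds are pin-transferred onto substrate mix (100 uM RS peptide, 1 uM ATP), then 25 nM Clk4 is added. After 1 hr at room temperature, ADP-Glo reagent runs 45 min, detection reagent 30 min, then luminescence is read.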

The target is the same in test [10]. Kind of test: qHTS Assay for Inhibitors of CDC-like Kinase 4 (ADP-FP Assay) (AID 1795). Further: nearly all actives have a fitted effect of over 60% in size. Further: potency means the concentration at half of the fitted maximal effect. Conditions: Transcreener ADP fluorescence polarization; series mostly up to 50 µM. The essentials:
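Recombinant Clk4 (6.25 nM) phosphorylated 100 uM RS repeat peptide with 1 uM ATP in 25 mM Tris pH 7.5, 10 mM MgCl2, 0.5 mM EGTA, 2.5 mM DTT, 0.01% Triton X-100 for 1 h. ADP was detected by Transcreener ADP2 competitive fluorescence polarization after 30 min at room temperature.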

The target in test [11] is Ubiquitin carboxyl-terminal hydrolase 1 (Homo sapiens) (UniProt O94782). Kind of test: Inhibitors of USP1/UAF1: Pilot qHTS (AID 504865).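 Further: rhodamine fluorescence freed from ubiquitin-rhodamine substrate followed over time; top concentration of the series differs between compounds; on the % scale 0 is the no-effect control and ±100 the full control effect; nearly all actives have a fitted effect of over 35% in size.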 Conditions: purified USP1/UAF1, Ub-rhodamine cleavage fluorescence; series mostly up to 54.9 µM. An outline of the steps: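 USP1/UAF1 complex at 1 nM preincubated 15 min at room temperature with compound, then Ub-Rho substrate added at 150 nM final. Fluorescence (480/540 nm) read kinetically in 50 mM HEPES pH 7.8, 0.5 mM EDTA, 1 mM TCEP, 0.1 mg/ml BSA, 0.01% Tween-20.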

Test [12] can be described thus: Stat Signaling Pathway (AID 446; active means well fitted curve in either direction with a large enough effect, not every such curve was filed as active;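 further: ME-180 cervical cancer cells given 40 pM IL-6 alongside compound; SIE-controlled beta-lactamase reporter measured as 460/530 nm FRET emission ratio; on the % scale 0 is the no-effect control and ±100 the full control effect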). Conditions: ME-180 SIE beta-lactamase reporter, IL-6 stimulated, 5 h; series mostly up to 7.69 µM. An outline of the steps: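 Compound effects on IL-6-induced STAT reporter activity were measured in ME-180 cells. After overnight culture, cells were co-treated with 40 pM IL-6 for 5 hrs before beta-lactamase substrate loading at room temperature.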

For test [13], the target named is 3',5'-cyclic-AMP phosphodiesterase 4B (Homo sapiens) (UniProt Q07343). Kind of test: qHTS Assay for Inhibitors of PDE-IV (AID 607; active means well fitted activation curve with a large enough effect in the main read-out, with a control signal flat, not every such curve was filed as active; further: % of control where 0% means no effect). Conditions: HEK293 ACTOne CNG channel cells, membrane potential fluorescence; series mostly up to 22.9 µM. The essentials: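 ACTOne HEK293 cells carry a modified cAMP-gated CNG channel and express endogenous PDE4; plated 1000 cells/well, compounds up to 22.9 uM final. Membrane-potential dye fluorescence (ex 535/em 590) was read; parental cells received 10 uM forskolin + 100 uM RO 20-1724.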

The target in test [14] is Cytochrome P450 1A2 (Homo sapiens) (UniProt P05177). Kind of test: p450-cyp1a2 (AID 410; calls by dose curve; further: potency means the concentration at half of the fitted maximal effect). Conditions: recombinant CYP1A2, luciferin-ME demethylation, luminescence; series mostly up to 57 µM. An outline of the steps: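 O-Demethylation of luciferin 6' methyl ether by human CYP1A2 is monitored as luciferase luminescence. Substrate sits at Km (100uM); enzyme is 20nM. Values are scaled to 57 uM furafylline as maximal inhibition.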

Test [15] can be described thus: qHTS Assay for Identification of Small Molecule Agonists for Hypoxia Response Element Signaling Pathway (AID 914; active means well fitted activation curve with a large enough effect in the signal ratio, with a control signal flat, not every such curve was filed as active; the % refers to the signal ratio; further: potency means the concentration at half of the fitted maximal effect). Conditions: ME-180 (cervical carcinoma) HRE-bla reporter, beta-lactamase ratio, CoCl2, 17 h; activation: stronger effect = higher value. An outline of the steps:
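A beta-lactamase reporter under hypoxia response element control in ME-180 cells served as the system. Compound titrations plus EC50 CoCl2 ran 17 h at 37 degrees Celsius; AC50 values were fitted from %Activity.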

For test [16], the target named is Dual specificity protein kinase CLK4 (Homo sapiens) (UniProt Q9HAZ1). Kind of test: qHTS Assay for Inhibitors of CDC-like Kinase 4 (Kinase-Glo Assay) (AID 1770). Further: nearly all actives have a fitted effect of over 65% in size. Further: potency means the concentration at half of the fitted maximal effect. Conditions: recombinant Clk4, Kinase-Glo ATP depletion luminescence; series mostly up to 66.7 µM. The essentials: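 25 nM Clk4 with 100 uM RS repeat peptide and 1 uM ATP (final) in Tris pH7.5, 10 mM MgCl2, 4.5 h at room temperature. Remaining ATP measured by Kinase-Glo luciferase luminescence.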

In test [17] the target is Cytochrome P450 2D6 (Homo sapiens) (UniProt P10635). Kind of test: qHTS Assay for Inhibitors and Substrates of Cytochrome P450 2D6 (AID 891). Further: potency means the concentration at half of the fitted maximal effect; nearly all actives have a fitted effect of over 60% in size. Conditions: recombinant CYP2D6, luciferin-ME EGE luminescence; series mostly up to 57.1 µM. An outline of the steps:
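Luminescent read-out of luciferin formed by 5 nM human CYP2D6 demethylating 30 uM Luciferin-ME EGE (Km level) over 60 min at room temperature after NADPH regeneration addition. Data normalized to full inhibition by 1.43 uM quinidine.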

Sequence of Dual specificity protein kinase CLK4 (Homo sapiens) (Q9HAZ1 whole entry, looked up): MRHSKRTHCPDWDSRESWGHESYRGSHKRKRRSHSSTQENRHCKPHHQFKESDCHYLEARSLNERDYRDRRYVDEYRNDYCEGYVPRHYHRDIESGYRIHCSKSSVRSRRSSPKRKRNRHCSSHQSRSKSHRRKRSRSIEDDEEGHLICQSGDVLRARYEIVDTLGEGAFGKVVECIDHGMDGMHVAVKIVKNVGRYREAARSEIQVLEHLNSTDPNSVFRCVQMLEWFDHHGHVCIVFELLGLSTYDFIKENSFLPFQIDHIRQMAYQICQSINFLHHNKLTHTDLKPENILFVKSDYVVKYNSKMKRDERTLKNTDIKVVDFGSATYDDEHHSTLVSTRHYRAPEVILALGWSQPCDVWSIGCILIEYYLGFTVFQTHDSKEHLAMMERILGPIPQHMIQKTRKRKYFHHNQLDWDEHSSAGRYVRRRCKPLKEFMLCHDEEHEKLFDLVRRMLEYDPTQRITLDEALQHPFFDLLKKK
Sequence of Lysosomal acid glucosylceramidase (Homo sapiens) (P04062 whole entry, looked up): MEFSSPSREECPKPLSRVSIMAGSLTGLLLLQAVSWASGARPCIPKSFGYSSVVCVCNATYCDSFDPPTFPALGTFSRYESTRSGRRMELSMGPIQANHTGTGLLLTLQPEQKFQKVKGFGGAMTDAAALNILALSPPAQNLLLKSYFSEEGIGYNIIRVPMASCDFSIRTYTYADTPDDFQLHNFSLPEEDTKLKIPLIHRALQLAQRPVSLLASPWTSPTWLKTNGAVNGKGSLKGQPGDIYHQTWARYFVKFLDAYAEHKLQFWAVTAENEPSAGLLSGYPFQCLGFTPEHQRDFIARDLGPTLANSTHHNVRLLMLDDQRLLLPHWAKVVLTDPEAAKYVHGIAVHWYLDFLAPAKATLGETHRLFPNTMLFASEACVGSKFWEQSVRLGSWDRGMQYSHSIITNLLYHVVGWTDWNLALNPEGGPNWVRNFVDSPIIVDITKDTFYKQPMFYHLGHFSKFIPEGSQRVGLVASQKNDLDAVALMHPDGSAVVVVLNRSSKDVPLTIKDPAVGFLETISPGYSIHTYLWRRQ
Sequence of Cytochrome P450 1A2 (Homo sapiens) (P05177 whole entry, looked up): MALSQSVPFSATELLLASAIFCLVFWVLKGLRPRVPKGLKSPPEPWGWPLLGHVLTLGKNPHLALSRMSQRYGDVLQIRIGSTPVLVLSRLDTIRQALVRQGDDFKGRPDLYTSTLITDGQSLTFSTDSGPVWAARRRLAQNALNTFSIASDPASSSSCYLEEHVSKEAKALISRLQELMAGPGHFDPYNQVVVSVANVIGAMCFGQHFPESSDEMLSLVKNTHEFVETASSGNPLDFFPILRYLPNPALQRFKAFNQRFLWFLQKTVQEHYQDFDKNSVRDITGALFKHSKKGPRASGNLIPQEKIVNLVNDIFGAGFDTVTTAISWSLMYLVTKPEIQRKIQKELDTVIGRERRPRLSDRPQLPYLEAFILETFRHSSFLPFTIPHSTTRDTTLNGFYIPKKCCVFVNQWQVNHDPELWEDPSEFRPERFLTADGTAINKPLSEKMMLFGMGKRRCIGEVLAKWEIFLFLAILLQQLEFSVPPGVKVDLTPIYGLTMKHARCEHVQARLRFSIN
Sequence of Glucocorticoid receptor (Homo sapiens) (P04150 whole entry, looked up, the tested form may be a part): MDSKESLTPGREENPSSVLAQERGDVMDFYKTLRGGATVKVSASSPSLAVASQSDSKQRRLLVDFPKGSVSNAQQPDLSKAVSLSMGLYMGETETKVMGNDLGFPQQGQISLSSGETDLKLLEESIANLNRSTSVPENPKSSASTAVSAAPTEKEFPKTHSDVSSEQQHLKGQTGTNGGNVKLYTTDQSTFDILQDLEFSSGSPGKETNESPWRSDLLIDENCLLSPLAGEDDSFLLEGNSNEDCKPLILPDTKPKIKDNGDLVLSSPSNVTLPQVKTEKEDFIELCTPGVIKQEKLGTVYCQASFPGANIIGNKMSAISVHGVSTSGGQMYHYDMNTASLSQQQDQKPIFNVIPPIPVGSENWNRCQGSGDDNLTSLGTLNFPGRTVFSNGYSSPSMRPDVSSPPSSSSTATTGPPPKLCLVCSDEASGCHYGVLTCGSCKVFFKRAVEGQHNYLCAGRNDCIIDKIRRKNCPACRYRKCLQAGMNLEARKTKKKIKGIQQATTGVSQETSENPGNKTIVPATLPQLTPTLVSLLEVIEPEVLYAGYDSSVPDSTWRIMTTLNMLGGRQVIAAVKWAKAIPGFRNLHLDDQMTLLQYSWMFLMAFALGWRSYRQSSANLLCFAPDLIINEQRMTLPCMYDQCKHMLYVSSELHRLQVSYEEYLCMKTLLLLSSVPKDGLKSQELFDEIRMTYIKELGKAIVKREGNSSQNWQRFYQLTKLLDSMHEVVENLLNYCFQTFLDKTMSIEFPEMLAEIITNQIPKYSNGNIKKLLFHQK
Sequence of Ubiquitin carboxyl-terminal hydrolase 1 (Homo sapiens) (O94782 whole entry, looked up): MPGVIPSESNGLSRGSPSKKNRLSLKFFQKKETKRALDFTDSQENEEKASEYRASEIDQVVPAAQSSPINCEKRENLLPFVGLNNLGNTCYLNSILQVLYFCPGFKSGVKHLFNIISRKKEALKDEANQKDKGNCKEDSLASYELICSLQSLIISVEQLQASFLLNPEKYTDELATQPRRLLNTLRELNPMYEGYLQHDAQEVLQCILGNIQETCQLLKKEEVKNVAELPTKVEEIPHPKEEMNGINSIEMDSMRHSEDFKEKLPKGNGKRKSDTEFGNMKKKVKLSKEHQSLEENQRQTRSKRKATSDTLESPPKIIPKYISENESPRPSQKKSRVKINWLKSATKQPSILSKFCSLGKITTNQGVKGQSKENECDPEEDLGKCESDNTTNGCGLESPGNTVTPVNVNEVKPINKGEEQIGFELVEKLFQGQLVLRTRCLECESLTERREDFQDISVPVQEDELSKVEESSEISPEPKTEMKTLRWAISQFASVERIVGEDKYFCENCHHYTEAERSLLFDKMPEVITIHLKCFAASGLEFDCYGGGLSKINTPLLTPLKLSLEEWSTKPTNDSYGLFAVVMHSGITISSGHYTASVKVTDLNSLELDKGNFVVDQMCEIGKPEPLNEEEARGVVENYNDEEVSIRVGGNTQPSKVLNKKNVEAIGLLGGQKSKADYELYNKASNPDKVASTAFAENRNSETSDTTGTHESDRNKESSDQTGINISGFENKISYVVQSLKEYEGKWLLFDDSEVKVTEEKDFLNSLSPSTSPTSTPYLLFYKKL
Sequence of Cytochrome P450 3A4 (Homo sapiens) (P08684 whole entry, looked up): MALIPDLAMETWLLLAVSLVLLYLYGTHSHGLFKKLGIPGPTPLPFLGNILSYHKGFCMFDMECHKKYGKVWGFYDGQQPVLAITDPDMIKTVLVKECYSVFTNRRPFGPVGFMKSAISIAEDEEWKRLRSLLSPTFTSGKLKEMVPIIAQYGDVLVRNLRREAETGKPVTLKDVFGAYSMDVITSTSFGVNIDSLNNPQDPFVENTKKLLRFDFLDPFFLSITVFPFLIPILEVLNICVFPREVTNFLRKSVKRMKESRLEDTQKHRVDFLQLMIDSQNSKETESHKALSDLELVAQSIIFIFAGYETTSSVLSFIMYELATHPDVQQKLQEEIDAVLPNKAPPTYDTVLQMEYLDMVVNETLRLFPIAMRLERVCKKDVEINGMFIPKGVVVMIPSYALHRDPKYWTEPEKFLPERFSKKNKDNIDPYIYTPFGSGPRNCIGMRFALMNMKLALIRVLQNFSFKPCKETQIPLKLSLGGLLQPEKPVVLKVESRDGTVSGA
Sequence of 3',5'-cyclic-AMP phosphodiesterase 4B (Homo sapiens) (Q07343 whole entry, looked up): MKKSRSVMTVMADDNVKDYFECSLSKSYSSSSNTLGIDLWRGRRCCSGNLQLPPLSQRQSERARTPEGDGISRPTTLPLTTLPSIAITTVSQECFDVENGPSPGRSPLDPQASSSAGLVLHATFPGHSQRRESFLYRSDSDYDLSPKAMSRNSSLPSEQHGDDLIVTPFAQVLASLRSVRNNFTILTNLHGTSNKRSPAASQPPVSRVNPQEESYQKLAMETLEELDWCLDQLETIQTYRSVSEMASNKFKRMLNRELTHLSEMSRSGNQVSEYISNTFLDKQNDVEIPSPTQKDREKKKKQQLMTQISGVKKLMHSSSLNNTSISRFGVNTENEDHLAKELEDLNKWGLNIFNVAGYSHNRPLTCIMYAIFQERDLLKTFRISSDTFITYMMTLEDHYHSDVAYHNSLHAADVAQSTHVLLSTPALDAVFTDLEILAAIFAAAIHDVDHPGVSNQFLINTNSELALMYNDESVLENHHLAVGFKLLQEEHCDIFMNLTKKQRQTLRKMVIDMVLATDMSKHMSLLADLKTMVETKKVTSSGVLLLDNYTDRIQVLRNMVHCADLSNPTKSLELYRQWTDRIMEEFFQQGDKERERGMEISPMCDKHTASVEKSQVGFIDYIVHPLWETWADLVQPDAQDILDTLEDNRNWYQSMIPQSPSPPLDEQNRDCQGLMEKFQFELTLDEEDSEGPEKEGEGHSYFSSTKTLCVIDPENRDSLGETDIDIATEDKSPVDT
Sequence of Cytochrome P450 2C19 (Homo sapiens) (P33261 whole entry, looked up): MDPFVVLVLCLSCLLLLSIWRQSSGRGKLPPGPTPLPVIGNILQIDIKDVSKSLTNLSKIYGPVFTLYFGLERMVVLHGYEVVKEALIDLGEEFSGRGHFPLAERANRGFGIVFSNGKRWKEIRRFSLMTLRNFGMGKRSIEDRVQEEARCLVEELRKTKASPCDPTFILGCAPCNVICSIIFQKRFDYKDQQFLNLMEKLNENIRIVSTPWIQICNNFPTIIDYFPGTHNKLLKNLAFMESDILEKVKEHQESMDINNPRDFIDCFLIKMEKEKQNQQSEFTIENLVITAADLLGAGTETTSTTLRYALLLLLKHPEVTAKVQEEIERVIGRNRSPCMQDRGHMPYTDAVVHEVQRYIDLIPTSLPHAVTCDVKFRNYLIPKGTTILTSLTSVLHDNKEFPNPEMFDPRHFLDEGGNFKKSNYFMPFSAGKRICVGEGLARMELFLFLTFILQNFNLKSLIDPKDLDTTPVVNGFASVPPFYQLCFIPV

As to `COc1cccc(-c2ccc3ncnc(N4CCNCC4)c3c2)c1`, the Potency was more than 11.4 µM in [1]; more than 46 µM in [4]; more than 46 µM in test [5]; 3.16 µM (active) in [8]; 2 µM (active) in test [9]; 1 µM (active) in test [10]. Moreover, the activity change, negative = inhibition is 1.7% in test [2] and 11.4% in test [3]. Further, the Potency entry in test [6] and in test [11] was “inactive” each time. The result in test [7] was inactive.

Regarding `Cc1nc2cnc(Oc3cccc(Cl)c3)nc2n(Cc2ccc(F)cc2)c1=O`, the values for the Potency in test [1], in test [4] and in [5] were more than 11.4 µM, more than 9.22 µM and more than 46 µM, respectively. The activity change, negative = inhibition in [3] is -21.7%. Also, the molecule was called inactive in test [12]. Besides, the Potency result in test [6], in test [13], in test [9], in test [10] and in [11] was “inactive” throughout.

For the molecule `O=c1c(-c2ccccc2)nc2cnc(N3CCOCC3)nc2n1CCc1ccccc1`, the Potency in test [1] is more than 11.4 µM; in test [14], 12.6 µM (active); in [4] it was more than 9.22 µM; in [5], more than 46 µM; in test [15], 3.16 µM (active). Moreover, the result in [7] was inactive. Moreover, the Potency result in test [16], in [10] and in [11] was “inactive” in each case.

Turning to `Cn1cc(-c2nc3cnc(N4CCNCC4)nc3n(CCc3ccccc3)c2=O)c2ccccc21`, the Potency in [1] is more than 11.4 µM; in test [14], 15.8 µM (active); in test [4] it was more than 9.22 µM; in test [8], 2 µM (active). The activity change, negative = inhibition in [3] was 91.4% [activator] (active). Further, the Potency entry in test [13], in test [9] and in [10] was “inactive” in each case. Besides, the outcome in test [7] was inactive.

As for `CN(C)c1ccc(-c2nccc(NCc3cccs3)n2)cc1`, in [2], the activity change, negative = inhibition was -18.4%. In addition, the Potency is 0.398 µM (active) in [14]; more than 46 µM in test [4]; more than 46 µM in [5]; 0.126 µM (active) in test [17]; 8.91 µM (active) in [16]; 5.62 µM (active) in [9]. For the same molecule, the molecule was called inactive in [12] and in test [7]. Moreover, the Potency entry in test [6] and in test [11] was “inactive” throughout.

The record behind these values is PubChem BioAssay (NCATS).
